These results are taken from PubChem BioAssay.

The source made the active and inactive calls.

The nature of assay [1]: small molecules captured by biotinylated probe aFSTL3 – biochemical, small-molecule microarray, fluorescence 635/667, stem cell growth factor project, primary screen (AID 1064).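 Further: measures binding of the biotinylated anti-FSTL3 antibody to printed compounds.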 To be noted: higher = more signal.
The nature of assay [2]: binders from COS7 lysate, DM2A8 probe, primary screen, torsin A project, cell lysate, small-molecule microarray, fluorescence 635/667 (AID 1065). As to conditions: higher = more signal, COS7 lysate expressing mutant human TOR1A.
Assay [3] can be described thus: small molecules captured by biotinylated probe aFGF2 – biochemical, small-molecule microarray, fluorescence 635/667, stem cell growth factor project, primary screen (AID 1067).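 Further: measures binding of biotinylated aFGF2 protein to printed compounds on slides; z-score merges feature fluorescence and signal-to-noise across triplicate slides.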 As to conditions: higher = more signal.
A short description of assay [4]: small molecules captured by biotinylated probe aFGF10 – biochemical, small-molecule microarray, fluorescence 635/667, stem cell growth factor project, primary screen (AID 1071).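 Further: score merges 667 nm spot intensity and signal to noise from triplicate slides.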 To be noted: higher = more signal.
Assay [5] addresses Neurogenic locus notch homolog protein 2 (Homo sapiens) (UniProt Q04721). As to the kind of experiment: small molecules binding Notch2 protein – biochemical, small-molecule microarray, 635 nm fluorescence, stem cell growth factors, primary screen (AID 1073). To be noted: higher = more signal.
Assay [6] addresses Pro-neuregulin-1, membrane-bound isoform (Homo sapiens) (UniProt Q02297). As to the kind of experiment: small molecules binding neuregulin-1 protein – biochemical, small-molecule microarray, fluorescence 635/667, psychiatric disease protein project, primary screen (AID 1075).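 Further: score combines 667 nm spot fluorescence with signal to noise.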 As to conditions: NRG1 binding, 635 nm fluorescence, higher = more signal.
Assay [7] deals with Neuregulin-1 EGF-like domain. As to the kind of experiment: small molecules binding NRG1 EGF domain – biochemical, small-molecule microarray, 635 nm fluorescence, primary screen (AID 1081).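 Further: binding of the protein to compounds printed on small-molecule microarray slides.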 As to conditions: higher = more signal.
A short description of assay [8]: FRG1 expression reporter modulators in myotubes – cell-based, C2C12 myotubes, firefly/Renilla luciferase, luminescence, FRG1 inhibition for FSHD, primary screen (AID 1084). As to conditions: FRG1 promoter luciferase, higher = more signal, called active from +8 up or from −8 down.
Assay [9] is described as follows: small molecules captured by biotinylated probe aFST – biochemical, small-molecule microarray, fluorescence 635/667, stem cell growth factor project, primary screen (AID 1086).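 Further: score merges 667 nm fluorescence with signal-to-noise of each printed compound spot.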 To be noted: higher = more signal.
Assay [10] in a line: binders of probe aHhip on microarray, primary screen, stem cell growth factor project, biochemical, small-molecule microarray, fluorescence 635/667 (AID 1087).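 Further: score merges spot fluorescence at 667nm with spot signal to noise ratio.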 As to conditions: higher = more signal.

Chain of Pro-neuregulin-1, membrane-bound isoform (Homo sapiens) (Q02297 whole entry, looked up, the tested form may be a part, canonical isoform): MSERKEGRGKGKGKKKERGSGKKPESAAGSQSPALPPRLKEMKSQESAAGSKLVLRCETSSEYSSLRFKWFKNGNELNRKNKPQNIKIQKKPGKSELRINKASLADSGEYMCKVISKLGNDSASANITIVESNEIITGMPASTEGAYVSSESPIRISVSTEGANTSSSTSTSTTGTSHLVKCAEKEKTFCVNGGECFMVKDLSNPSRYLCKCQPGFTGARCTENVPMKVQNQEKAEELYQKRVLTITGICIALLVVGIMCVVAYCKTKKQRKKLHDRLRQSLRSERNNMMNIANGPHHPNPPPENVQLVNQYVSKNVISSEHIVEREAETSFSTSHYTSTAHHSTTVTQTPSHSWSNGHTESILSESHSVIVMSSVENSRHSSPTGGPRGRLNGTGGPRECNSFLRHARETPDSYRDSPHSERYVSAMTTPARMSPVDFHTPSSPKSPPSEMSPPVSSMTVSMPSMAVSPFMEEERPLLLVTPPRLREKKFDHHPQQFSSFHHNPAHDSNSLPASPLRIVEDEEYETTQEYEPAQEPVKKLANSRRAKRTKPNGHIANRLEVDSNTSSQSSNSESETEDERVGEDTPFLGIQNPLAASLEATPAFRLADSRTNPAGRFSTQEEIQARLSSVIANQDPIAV
Chain of Neurogenic locus notch homolog protein 2 (Homo sapiens) (Q04721 whole entry, looked up, canonical isoform): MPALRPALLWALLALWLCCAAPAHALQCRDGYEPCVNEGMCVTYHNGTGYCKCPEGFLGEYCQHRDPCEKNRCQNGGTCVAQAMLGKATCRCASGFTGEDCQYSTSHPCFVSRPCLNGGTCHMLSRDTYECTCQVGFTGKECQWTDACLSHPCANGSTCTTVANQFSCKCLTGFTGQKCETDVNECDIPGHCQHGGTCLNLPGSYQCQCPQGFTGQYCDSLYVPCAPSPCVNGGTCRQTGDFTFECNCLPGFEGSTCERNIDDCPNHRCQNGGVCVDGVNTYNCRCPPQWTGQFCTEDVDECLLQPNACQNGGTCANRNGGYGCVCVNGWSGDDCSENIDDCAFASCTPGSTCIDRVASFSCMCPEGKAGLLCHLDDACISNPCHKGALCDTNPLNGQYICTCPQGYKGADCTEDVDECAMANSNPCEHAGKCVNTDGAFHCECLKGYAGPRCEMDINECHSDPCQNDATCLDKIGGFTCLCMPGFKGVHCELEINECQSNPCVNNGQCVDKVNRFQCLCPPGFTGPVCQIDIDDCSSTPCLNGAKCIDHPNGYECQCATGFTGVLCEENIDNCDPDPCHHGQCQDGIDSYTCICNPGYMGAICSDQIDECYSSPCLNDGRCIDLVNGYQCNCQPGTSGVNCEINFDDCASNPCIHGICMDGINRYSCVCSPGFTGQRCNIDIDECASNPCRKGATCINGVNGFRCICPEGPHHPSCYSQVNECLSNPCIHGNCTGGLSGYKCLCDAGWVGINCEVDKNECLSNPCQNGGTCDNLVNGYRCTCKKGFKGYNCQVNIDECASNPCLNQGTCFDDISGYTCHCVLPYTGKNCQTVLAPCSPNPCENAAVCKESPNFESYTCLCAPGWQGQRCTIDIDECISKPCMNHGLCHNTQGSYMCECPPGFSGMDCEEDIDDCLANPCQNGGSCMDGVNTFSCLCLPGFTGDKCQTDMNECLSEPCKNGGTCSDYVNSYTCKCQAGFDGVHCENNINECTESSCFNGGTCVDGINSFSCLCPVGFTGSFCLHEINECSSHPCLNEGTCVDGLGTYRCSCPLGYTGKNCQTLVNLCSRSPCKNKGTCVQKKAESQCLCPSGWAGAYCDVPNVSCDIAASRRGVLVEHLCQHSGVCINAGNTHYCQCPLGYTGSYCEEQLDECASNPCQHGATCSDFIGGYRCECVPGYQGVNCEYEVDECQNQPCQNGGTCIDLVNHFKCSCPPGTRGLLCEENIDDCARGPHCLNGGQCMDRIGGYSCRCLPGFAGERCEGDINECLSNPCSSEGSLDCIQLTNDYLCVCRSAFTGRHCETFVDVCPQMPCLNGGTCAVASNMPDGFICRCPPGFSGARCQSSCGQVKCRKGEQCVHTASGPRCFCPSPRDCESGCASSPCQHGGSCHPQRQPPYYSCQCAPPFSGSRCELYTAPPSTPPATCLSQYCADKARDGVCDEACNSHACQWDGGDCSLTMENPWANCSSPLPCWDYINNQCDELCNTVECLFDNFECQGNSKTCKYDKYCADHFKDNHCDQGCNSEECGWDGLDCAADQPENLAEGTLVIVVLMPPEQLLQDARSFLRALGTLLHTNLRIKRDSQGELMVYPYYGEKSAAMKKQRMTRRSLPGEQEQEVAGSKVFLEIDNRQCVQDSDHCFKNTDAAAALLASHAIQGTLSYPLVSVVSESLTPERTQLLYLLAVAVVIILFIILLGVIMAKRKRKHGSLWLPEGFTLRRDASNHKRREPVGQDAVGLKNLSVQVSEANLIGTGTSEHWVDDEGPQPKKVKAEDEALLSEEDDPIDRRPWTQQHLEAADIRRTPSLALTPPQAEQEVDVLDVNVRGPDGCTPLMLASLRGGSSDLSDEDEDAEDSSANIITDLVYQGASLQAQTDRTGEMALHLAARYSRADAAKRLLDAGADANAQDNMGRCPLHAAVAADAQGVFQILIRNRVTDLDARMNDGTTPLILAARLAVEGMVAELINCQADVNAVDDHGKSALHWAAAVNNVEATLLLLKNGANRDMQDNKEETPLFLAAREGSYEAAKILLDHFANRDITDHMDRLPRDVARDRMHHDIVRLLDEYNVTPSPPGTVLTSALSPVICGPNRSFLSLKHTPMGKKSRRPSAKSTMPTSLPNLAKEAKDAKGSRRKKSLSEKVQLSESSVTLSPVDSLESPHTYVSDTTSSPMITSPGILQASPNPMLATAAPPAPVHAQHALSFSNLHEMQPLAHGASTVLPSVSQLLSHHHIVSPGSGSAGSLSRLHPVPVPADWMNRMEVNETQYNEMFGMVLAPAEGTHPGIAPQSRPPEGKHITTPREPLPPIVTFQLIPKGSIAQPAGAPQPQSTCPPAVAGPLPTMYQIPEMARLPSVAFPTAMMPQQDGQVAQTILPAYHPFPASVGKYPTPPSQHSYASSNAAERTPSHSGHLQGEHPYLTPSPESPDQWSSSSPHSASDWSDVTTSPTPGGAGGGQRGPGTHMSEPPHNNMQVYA

Take `COc1ccc(COC(=O)NN=C2C[C@@H](O)[C@@H](O)[C@@H]3[C@@H]4C(=O)N(Cc5ccc6c(c5)OCO6)C(=O)[C@@H]4CC[C@H]23)cc1`: the composite z-score in assay [1] was 1.62; in [2] it was -0.197; in assay [3], -0.0269; in assay [4] it was -0.0605; in [5] it was -0.546; in [6] it was -0.393. For the same compound, the composite z-score in assay [7] was -0.282; in assay [9], 0.648; in assay [10] it was 0.0373. Also, in [8], the z-score is 1.02 (inactive).
Regarding `CC(=O)OC[C@H]1O[C@H](CC=NOC(C)CN2CCCc3nc(C)c(C)cc32)C=C[C@@H]1OC(C)=O` (stereo not given in full), the composite z-score in [1] was -0.255; in assay [2], 0.28; in [3], -0.0621; in assay [4] it was 0.677; in assay [5], 0.804; in assay [6] it was -0.188. Also, the composite z-score in assay [7] turned out to be 0.819; in assay [9], 0.371; in assay [10], 0.0637. The z-score in assay [8] is 0.437 (inactive).
In the case of `O=C1[C@H]2[C@H]3[C@H](O)[C@H](O)CC(=NOCc4ccccc4)[C@H]3CC[C@H]2C(=O)N1C1CCCCC1`, the composite z-score in assay [1] was -0.483; in assay [2], 0.357; in assay [3], -0.0934; in [4], 0.412; in [5] it was 0.691; in [6], 0.195. For the same compound, the composite z-score was 1.03 in assay [7], 0.404 in assay [9] and -0.0645 in assay [10]. In addition, the z-score in assay [8] is 0.111 (inactive).
For the compound `C=CC[C@@H]1C=C[C@H](ON=C2C[C@@H](O)[C@@H](O)[C@@H]3[C@@H]4C(=O)N(CC)C(=O)[C@@H]4CC[C@@H]23)[C@@H](CO)O1`, the composite z-score in assay [1] is -0.416; in [2], 1.86; in [3], -0.0793; in assay [4], 0.228; in assay [5], -0.395; in assay [6], -0.417. Besides, the figures for the composite z-score in [7], in assay [9] and in assay [10] were -0.33, 0.245 and -0.0994, respectively. Further, the z-score in [8] is 1.15 (inactive).
Turning to `CC(=O)OC[C@H]1O[C@@H](ON=C2[C@H]3CCn4c(=O)n(-c5ccccc5)c(=O)n4[C@H]3[C@H](O)[C@@H]3O[C@H]23)[C@H](OC(C)=O)[C@@H](OC(C)=O)[C@@H]1OC(C)=O`, the composite z-score in [1] is -0.512; in assay [2], 0.617; in assay [3], -0.0787; in [4], 0.582; in assay [5], 0.396; in assay [6], 0.471. Besides, the results for the composite z-score in [7], in [9] and in assay [10] were 0.711, 0.259 and -0.0024, respectively. Moreover, the z-score in [8] is 0.295 (inactive).
Take `COC(=O)[C@@H]1CC[C@H](C)[C@@H](c2ccc(C)cc2)N1C(=O)c1ccc(C=NO[C@@H](C)c2cc(-c3c(C)cc(C)cc3C)no2)cc1`: the composite z-score in assay [1] is -0.4; in [2], 0.58; in assay [3] it was -0.166; in [4] it was 0.219; in [5] it was 0.239; in assay [6], 0.0688. Moreover, the figures for the composite z-score in assay [7], in assay [9] and in assay [10] were 0.38, 0.188 and -0.0237, respectively. The z-score in assay [8] was -1.21 (inactive).
Turning to `CC(=O)OC[C@H]1O[C@H](CCON=C(C)CCN2CCCc3nc(C)c(C)cc32)C=C[C@@H]1OC(C)=O`, the composite z-score was -0.293 in assay [1]; 0.704 in assay [2]; -0.0454 in [3]; 0.72 in assay [4]; 1.19 in assay [5]; 0.237 in assay [6]. Further, the composite z-score in assay [7] was determined as 1.1; in assay [9] it was 0.522; in [10], 0.0722. Also, in [8], the z-score is 0.523 (inactive).
As to `CCOC(=O)[C@H](Cc1ccccc1)NC(=O)CCC1CC(OC(=O)NCc2cccc3ccccc23)CC2(CCCC(COC(=O)NCc3ccc4c(c3)OCO4)O2)O1` (stereo not given in full), the composite z-score in assay [1] is -0.341; in [2], -0.261; in assay [3], -0.0391; in assay [4], 0.694; in assay [5] it was 0.305; in assay [6], 0.188. Moreover, the results for the composite z-score in assay [7], in [9] and in assay [10] were 1.07, 0.0918 and -0.134, respectively. In addition, the z-score in assay [8] is 1.4 (inactive).
For `CC(CCN1CCCc2nc(C)c(C)cc21)=NO[C@@H](C)c1cn([C@H](CO)Cc2ccccc2)nn1`, the composite z-score in assay [1] was -0.102; in assay [2] it was 0.417; in assay [3], -0.0257; in assay [4], 0.389; in assay [5], 0.414; in assay [6], -0.19. The composite z-score is 0.28 in assay [7], 0.4 in assay [9] and -0.277 in assay [10]. Moreover, in assay [8], the z-score is -0.0338 (inactive).
For the compound `CCOC(=O)[C@H](CC(C)C)NC(=O)CCC1CC(OC(=O)NCCc2ccc(F)cc2)CC2(CCCC(COC(=O)NCCCN3CCCC3=O)O2)O1` (stereo not given in full), the composite z-score in assay [1] is -0.547; in assay [2], -0.0261; in [3], -0.0922; in assay [4], 0.403; in [5], 0.951; in assay [6] it was -0.0939. Besides, the composite z-score in assay [7] was 0.763; in [9], -0.015; in [10], -0.0994. Further, in [8], the z-score was 0.404 (inactive).
Regarding `CC(C)=NO[C@H](C)c1cn([C@@H]2COC[C@H]2O)nn1`, the composite z-score in assay [1] was -0.517; in assay [2], -0.276; in assay [3], -0.163; in [4] it was 0.517; in assay [5], 0.712; in assay [6], 0.0493. The figures for the composite z-score in assay [7], in [9] and in [10] were 0.305, 0.362 and -0.0618, respectively. The z-score in [8] was -0.807 (inactive).
Take `COC(=O)[C@H](C)NC(=O)CCC1CC(OC(=O)NCCc2ccc(F)cc2)CC2(CCCC(COC(=O)NCCOc3ccccc3)O2)O1` (stereo not given in full): the composite z-score in assay [1] is -0.443; in [2], 0.269; in [3], -0.0392; in assay [4], 0.532; in [5], 1.34; in assay [6], 0.672. Also, the composite z-score was 0.933 in assay [7], 0.238 in assay [9] and -0.173 in assay [10]. In addition, the z-score in assay [8] was 0.907 (inactive).
